Results reported in PubChem BioAssay (EPA / NIEHS).
Values joined by “and” are separate entries in the source; they are usually repeats but may differ in a detail not shown here. Equal values may be shown once. More than one record can exist for a structure, and the calls need not agree. Active and inactive are the calls of the source. Rule for the calls: active = hit-call score of the fitted dose curve at least 0.9, where 1 is the maximum; inactive = score below 0.9.

What follows are molecules tested on Vascular cell adhesion molecule 1 (VCAM1), VCAM1 (gene 7412) (assay: BSK_LPS_VCAM1: BioMAP Diversity Plus: LPS Assay for Vascular cell adhesion molecule 1 (VCAM1) Biomarker Activity (AID 2283086)). Details: primary human HUVEC with PBMC; actives raise or lower the signal.
Description: BSK_LPS is a cell-based, multiplexed-readout assay that uses umbilical vein endothelium and peripheral blood mononuclear cells, a human vascular primary cell co-culture, with measurements taken at 24 hours after chemical dosing in a 96-well plate.BSK_LPS_VCAM1 is an assay component measured in the BSK_LPS assay. It measures VCAM-1 antibody related to regulation of gene expression using ELISA technology.Data from the assay component BSK_LPS_VCAM1 was analyzed into 1 assay endpoint. This assay endpoint, BSK_LPS_VCAM1, was analyzed with bidirectional fitting relative to DMSO as the negative control and baseline of activity. Using a type of binding reporter, gain or loss-of-signal activity can be used to understand changes in the signaling as they relate to the gene VCAM1. Furthermore, this assay endpoint can be referred to as a primary readout, because this assay has produced multiple assay endpoints where this one serves a signaling function. To generalize the intended target to other relatable targets, this assay endpoint is annotated to the cell adhesion molecules intended target family, where the subfamily is Immunoglobulin CAM.
The levels of cell surface (or secreted, indicated by the prefix "s") biomarker endpoints were measured by ELISA. Overt cytotoxicity to cells in confluent adherent cultures (all systems other than the BT system) was assessed by measuring total protein levels using sulforhodamine B (SRB) staining in parallel cultures at the time of biomarker measurements, indicated as SRB endpoints. For proliferation assays for adherent cell types, individual cell types are cultured at sub-confluence and relative cell numbers quantified by SRB staining at time points optimized for each system (48 h: 3C and CASM3C systems; 72 h: BT and HDF3CGF systems; 96 h: SAg system). SRB was performed by staining cells with 0.1% SRB after fixation with 10% TCA and reading wells at 560 nm.Viability and proliferation of PBMC (T cells) was quantified by Alamar Blue reduction for the SAg and BT systems. For PBMC viability (referred to as PBMC Cytotoxicity within the assay endpoint names), cells were plated (75,000/well in a 96-well plate) and then chemical samples added for 1 h before addition of activators, SEB and TSST-1 (20 ng/mL final concentration each). Cells were incubated for 90 h. Then, Alamar Blue (20 uL/well) (Invitrogen, Cat DAL1100) was added for 6 h, and the plates were read with a fluorescence microplate reader at 546/580 nm (excitation/emission). For PBMC proliferation, cells were plated and activated as above but incubated for only 16 h prior to addition of Alamar Blue. Plates were read after 6 h.

Compound	outcome	AC50
CCOC(=O)c1ccc(O)cc1	inactive	
C=CCOC(Cn1ccnc1)c1ccc(Cl)cc1Cl (stereo not given)	inactive	
CC(C)CCCCCCc1ccc(O)cc1		10 µM (active)
CCOC(=O)COc1cc(-n2ncc(C(F)(F)F)c(C)c2=O)c(F)cc1Cl	inactive	
CCCCCCC(C)OC(=O)COc1nc(F)c(Cl)c(N)c1Cl (stereo not given)		30.8 µM (active)
CC(=O)[C@H]1CC[C@H]2[C@@H]3CCC4=CC(=O)CC[C@]4(C)[C@H]3CC[C@]12C	inactive	
CCN(CC)C(=O)c1cccc(C)c1	inactive	
N#CSCSc1nc2ccccc2s1		4.53 µM (active) and 9.69 µM (active)
CCCCOC(=O)[C@@H](C)Oc1ccc(Oc2ccc(C(F)(F)F)cn2)cc1	inactive	
CC(C)(C)[C@@H](O)[C@@H](Cc1ccc(Cl)cc1)n1cncn1	inactive	
CCC(O)=C1C(=O)CC(C(=O)O)CC1=O (stereo not given)	inactive	
S=C(S)NCCNC(=S)S.[Mn+2].[S-]C([S-])=NCCN=C([S-])[S-].[Zn+2]	inactive	8.85 µM (active)
CC1(C)C(C=C(Cl)Cl)C1C(=O)OCc1cccc(Oc2ccccc2)c1 (stereo not given)	inactive	
COc1c(Cl)ccc(Cl)c1C(=O)O	inactive	
COC(=O)c1ccc(CNS(C)(=O)=O)cc1S(=O)(=O)NC(=O)Nc1nc(OC)cc(OC)n1	inactive	
CCSC(=O)N(CC(C)C)CC(C)C	inactive	
C#C[C@]1(O)CC[C@H]2[C@@H]3CCC4=CC(=O)CC[C@@H]4[C@H]3CC[C@@]21CC	inactive	
S=C([S-])NCCNC(=S)[S-].[Mn+2]		14.7 µM (active)
CCCN(CCC)c1c([N+](=O)[O-])cc(C(F)(F)F)c(N)c1[N+](=O)[O-]		30.7 µM (active)
CCOC(=O)C(C)Oc1ccc(Oc2nc3ccc(Cl)cc3o2)cc1 (stereo not given)	inactive	

Compound	outcome	AC50
CCCCOCCOCCOCc1cc2c(cc1CCC)OCO2	inactive	
CCNc1nc(N)nc(Cl)n1	inactive	
CCOC(=O)NCCOc1ccc(Oc2ccccc2)cc1	inactive	
c1ccc2[nH]c(-c3cscn3)nc2c1	inactive	
CCCCCOC(=O)COc1cc(N2C(=O)C3=C(CCCC3)C2=O)c(F)cc1Cl		15 µM (active)
Oc1ccc(C(c2ccc(O)cc2)C(Cl)(Cl)Cl)cc1		17.9 µM (active)
O=C(c1ccccc1)C1CCCCC1	inactive	
CN(C)C(=O)Nc1ccc(Cl)c(Cl)c1	inactive	
C[C@]12C[C@H](O)[C@H]3[C@@H](CCC4=CC(=O)CC[C@@]43C)[C@@H]1CC[C@@H]2C(=O)CO	inactive	
N[C@@H](Cc1cc(I)c(Oc2ccc(O)c(I)c2)c(I)c1)C(=O)O	inactive	
COC(=O)CSc1cc(N=c2sc(=O)n3n2CCCC3)c(F)cc1Cl	inactive	
COCCO	inactive	
C[C@]12CC[C@@H]3c4ccc(O)cc4C[C@@H](CCCCCCCCCS(=O)CCCC(F)(F)C(F)(F)F)[C@H]3[C@@H]1CC[C@@H]2O (stereo not given in full)	inactive	
COC(=O)c1c(Cl)nn(C)c1S(=O)(=O)NC(=O)Nc1nc(OC)cc(OC)n1	inactive	
CCCN(CCC)C(=O)SCC	inactive	
CCN(Cc1c(F)cccc1Cl)c1c([N+](=O)[O-])cc(C(F)(F)F)cc1[N+](=O)[O-]	inactive	
c1ccc(Nc2ccccc2)cc1	inactive	
Cc1nn(C)c(Oc2ccccc2)c1C=NOCc1ccc(C(=O)OC(C)(C)C)cc1		9.84 µM (active)
OB(O)O	inactive	
